Source: PubChem BioAssay (NCI)
Compounds without any hit were thinned out: in the full panel of roughly 83,000, 20% have a hit.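 For each line, cells grew in 96-well plates with the test compound present at a single concentration for 48 hours.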 Values without a mark were called inactive. Active and inactive are the calls of the source. How the source made its calls: active means growth percent below 10; inactive means the rest.

system: UACC-62 melanoma; experiment: NCI-60 one-dose screen, 48 h (100 = growth as untreated, 0 = no growth, -100 = all killed); details: 10 µM

SMILES	growth
CC(=O)Nc1nc(-c2ccc(N3CCN(C)CC3)c(NS(=O)(=O)c3cccc4c(N(C)C)cccc34)c2)cs1	13.1%
CNC(=O)c1cccc(N2CCc3c2ccc(NC(=O)Nc2ccc(N4CCN(C)CC4)c(C(F)(F)F)c2)c3F)c1	88.9%
CN1CCN(c2ccc(Nc3nc(N4CCN(S(=O)(=O)c5ccc(Cl)cc5)CC4)c4sccc4n3)cc2)CC1	-90.3% (active)
CC1(C)CC[C@]2(C(=O)NCCCNCCCCNCCCN)CC[C@]3(C)C(=CC[C@@H]4[C@@]5(C)Cc6c([nH]c7ccccc67)C(C)(C)[C@@H]5CC[C@]43C)[C@H]2C1	116%
C=CC(=O)Nc1nc(-c2cccc(NS(=O)(=O)c3cccc4c(N(C)C)cccc34)c2)cs1	-86.8% (active)
COC1CC(Cn2cc(COc3ccc4ccc(=O)oc4c3)nn2)C(OCc2ccccc2)C(OCc2ccccc2)C1OCc1ccccc1 (stereo not given)	82.6%

system: LOX IMVI melanoma; experiment: as above; details: 10 µM

SMILES	growth
Cc1ccc(C(=O)NCCCNc2nc(Nc3ccc(N4CCN(C)CC4)cc3)nc3ccsc23)cc1	-22.6% (active)
O=C(c1ccc(-n2c(=O)[nH]c3ccccc3c2=O)cc1)N1CCOCC1	104%
O=S(=O)(c1ccc(Cl)cc1)c1nc(-c2ccccc2)oc1S(=O)(=O)c1ccc(Cl)cc1	19.7%
Cc1ccc(C(C)C)cc1NC(=O)c1ccccc1N(C)C	86.8%
COc1ccc2[nH]c(O)c(N=NC(=O)COc3ccc(NC(=O)Nc4ccc(Cl)c(Cl)c4)cc3)c2c1	-100% (active)
COc1cccc(-c2nn(-c3ccccc3)cc2-c2ccnc(NCCCNC(=O)Nc3ccc(F)cc3)c2)c1	3.45% (active)
CN1CCN(c2ccc(Nc3nc(NCCCNC(=O)c4ccc(F)cc4)c4sccc4n3)cc2)CC1	13.4%
CC1(C)CC[C@]2(C(=O)Nc3ccccc3)CC[C@]3(C)C(=CC[C@@H]4[C@@]5(C)CC[C@H](N)C(C)(C)[C@@H]5CC[C@]43C)[C@H]2C1	-98.7% (active)
C[C@H]1[C@H](C)CC[C@]2(COC(=O)CCC(=O)NCC#CCN3CCNCC3)CC[C@]3(C)C(=CC[C@@H]4[C@@]5(C)CCCNC(C)(C)[C@@H]5CC[C@]43C)[C@H]12	1.63% (active)
O=C(Nc1ccncc1)c1ccc(-n2c(=O)[nH]c3ccccc3c2=O)cc1	83.9%
Cc1ccc(C(C)C)cc1NC(=O)c1ccccc1O	40.1%
CCCS(=O)(=O)c1oc(-c2ccc(F)cc2)nc1S(=O)(=O)c1ccc(F)cc1	-100% (active)
CN(C)c1cccc2c(S(=O)(=O)Nc3cccc(-c4csc(NC(=O)CCCCCN5CCN(c6cc7c(cc6F)C(=O)N(C6CCC(=O)NC6=O)C7=O)CC5)n4)c3)cccc12 (stereo not given)	91.8%
CC(=C(c1ccc(OCCN2CCCCC2)cc1)c1ccc(OCCN2CCCCC2)cc1)c1ccccc1	-96.6% (active)
CC[C@@]1(O)C(=O)OCc2c1cc1n(c2=O)Cc2c-1nc1cc(F)c(C)c3c1c2[C@@H](N)CC3	-74.2% (active)
O=C(Cn1cc(CSc2nnc3oc4ccccc4n23)nn1)Nc1cccc(Cl)c1	58.3%
C=C(C)[C@@H]1CC[C@]2(C(=O)OC)CC[C@]3(C)[C@H](CC[C@@H]4[C@@]5(C)CC[C@H](N)C(C)(C)[C@@H]5CC[C@]43C)[C@@H]12	-98.4% (active)
COc1ccc(-c2nc(S(=O)(=O)c3ccc(C)cc3)c(S(C)(=O)=O)o2)cc1	-89.1% (active)
CCN1CCN(c2ccc(NC(=O)Nc3ccc(-c4cc(C(=O)NC(C)C)c5ncccc5n4)cc3)cc2C(F)(F)F)CC1	-100% (active)
C=C[C@H]1[C@H](O[C@@H]2OC(CO)[C@@H](O)[C@H](O)C2OC(=O)c2c(O)cc(O)cc2-c2cccc(O)c2)OC=C2C(=O)OCC[C@H]21 (stereo not given in full)	99.3%
COc1ccc(C(C)=C(c2ccc(OCCCN(C)C)cc2)c2ccc(OCCCN(C)C)cc2)cc1	-92.5% (active)
CC1(C)CC[C@]23CC[C@]4(C)[C@H](CC[C@@H]5[C@@]6(C)CC[C@H](N)C(C)(C)[C@@H]6CC[C@]54C)[C@H]2[C@H]1OC3=O	-98.9% (active)
CCN1CCN(c2ccc(NC(=O)Nc3ccc(-c4cc(C(=O)NC)c5ncccc5n4)cc3)cc2C(F)(F)F)CC1	-100% (active)
COc1ccc2[nH]c(O)c(N=NC(=O)c3cc(-c4ccc(C)cc4)nc4ccccc34)c2c1	83.5%
